Cycloheximide cs – counter-screen hit for Shiga toxin inhibitors, cycloheximide. cell reporter, cycloheximide protein synthesis inhibition counterscreen. max response, %. hit rate 12% among 300,000. AID 2314; in the data active = max response mostly above about 13%, no sharp cut-off; inactive = mostly below about 14%; note: read at 38.3 µM for the half of the compounds with a filed dose; 0% is about no effect
Shiga toxin inh – Shiga toxin inhibition; Vero cells, Shiga toxin protein synthesis inhibition reporter; inhibition, % at 38.7 µM; hit rate 9.2% among 290,000; AID 2315; in the data active = inhibition mostly above about 28%, no sharp cut-off; inactive = mostly below about 43%; note: 0% is about no effect
Pf growth 48h – P. falciparum growth inhibition at 48 hours (one generation); P. falciparum luciferase growth in erythrocytes, 48 h; Potency, µM (series often up to 28.7 µM), without a hit: top-dose activity change, negative = inhibition, hits mostly inhibitors; hit rate 5.9% among 310,000; AID 504832; note: potency is the fitted concentration of half-maximal effect; % is set by controls: 0 for no effect and ±100 for the full control effect
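Firefly luciferase activity from engineered P. falciparum reports growth; inhibitors lower the luminescent signal. Cultures contained 2% hematocrit erythrocytes at 0.1% final parasitemia.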
HCMV antiviral – inhibitors of human cytomegalovirus. hit rate 4.5% among 410,000. HFF cells, HCMV-luciferase reporter, 72 h; stronger effect = lower value. activity change, negative = inhibition, % at 57.5 µM; in the data active = activity change below about -60%; inconclusive = no clear call, values can overlap the other calls; inactive = above about -39%; note: % is set by controls: 0 for no effect and ±100 for the full control effect
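Luciferase read-out from HCMV-luciferase-infected HFFs (MOI 1 PFU/cell) 72 h post infection at 37C; compounds added after 16 h cell attachment; activity normalized between buffer-only basal and Salinomycin (10uM) inhibitor controls.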
Pf growth 96h – P. falciparum growth inhibition at 96 hour, primary screen for plastid delayed-death inhibitors; P. falciparum luciferase reporter growth, 96 h; Potency, µM (highest dose often 28.7 µM), for inactives: top-dose activity change, negative = inhibition, hits mostly inhibitors; hit rate 6.9% among 320,000; note: potency is the fitted concentration of half-maximal effect; % is set by controls: 0 for no effect and ±100 for the full control effect
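Luminescence readout: decreased luciferase signal marks inhibited growth of reporter-expressing P. falciparum in infected red cells (2% hematocrit, 0.05% parasitemia final), exposed to compound two generations (96 h, 37 C, 5% CO2).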
* = called active by the depositor; ? = inconclusive; · = not tested or not shown. Most compounds without a hit are left out; they make up all but 20% or so of the library. Unless noted, calls come from the whole dose curve; as a rule, active = well fitted inhibition curve with a large enough effect; inconclusive = small, poorly fitted or top-dose-only effect, or another doubt; inactive = no such curve, though single readings can be large or run the other way.

SMILES	Cycloheximide cs	Shiga toxin inh	Pf growth 48h	HCMV antiviral	Pf growth 96h
Cc1ccc(-c2cc(C(F)F)nc(NCC3CCCO3)n2)cc1 (stereo not drawn)	15.6*	47.8*	-4.5%	34.6	20.6%
CCc1ccc(NC(=S)Nc2cccc3cnccc23)cc1	35.7*	65.5*	?	-11.9	?
CCCNC(=O)CS(=O)(=O)c1ccccc1	10.4*	16.4	53.7%	-30.7	100.6%
O=C(O)c1cccc(Cn2c(Cl)c(/C=N/NC(=O)c3cccc(O)c3)sc2=O)c1	24.5*	74.8*	6.0%	-28.3	?
CSC1=NCCN1C(=O)c1ccc(Br)o1	38.6*	91.9*	·	95.7	?
Cc1nn(-c2ccccc2)c2sc(C(=O)N3CCOCC3)cc12	43.2*	44.0*	249.6%	231.8	195.7%
O=C(Nc1ccccc1)c1cccc(N2C(=O)C3C4C=CC(C4)C3C2=O)c1 (stereo not drawn)	19.0*	29.1	-2.2%	21.4	?
O=C(CCc1nnc2n(Cc3ccccc3)c(=O)c3ccccc3n12)NCCCN1CCCCC1	4.4	-3.5	7.3%	-62.0*	?
Cc1c(C(=O)NNC(=O)c2cccnc2)cccc1[N+](=O)[O-]	·	·	·	-13.9	·
Cc1ccc(NC(=O)Cn2nnc(C(=O)NCc3ccc4c(c3)OCO4)c2N)cc1	0.9	-5.4	0.0%	-26.7	31.6%
Cc1cc(C)n(C(=O)CSc2ccc(Cl)cc2)n1	-2.2	-5.6	39.9%	20.7	31.1%
O=C(COc1ccc2ccccc2c1)NC1=NCCS1	43.3*	107.4*	165.5%	38.9	·
CCCCn1c(=O)cc(O)c2ccccc21	-2.9	-16.0	-7.2%	2.8	-16.9%
COc1ccc(C(=O)N/N=C/c2ccc(OC)c(COc3ccc(F)cc3F)c2)cc1	10.1	-2.0	?	33.5	-1.6%
COc1ccc(/C=C/C(=O)N2CCCc3ccccc32)cc1	51.7*	74.1*	12.7%	-28.8	66.7%
Cc1ccc(Cn2cnc3ccccc32)cc1C	8.7	-8.1	-21.5%	-63.2*	?
Cc1cccc(N2N=C(C(=O)N3CC(=O)Nc4ccccc43)CCC2=O)c1	-7.9	-5.8	-4.0%	?	?
O=C(c1ccco1)N1CCN(CC(=O)N2c3ccccc3CCc3ccccc32)CC1	-1.7	-12.5	?	-12.4	10.4µM*
CNC(=S)N/N=C(\C)c1ccc2c(c1)OCCO2	19.1*	35.9	33.1%	38.3	12.2%
O=C(Nc1ccc2c(c1)CCCN2C(=O)c1cccs1)c1ccccc1Cl	·	·	·	-67.1*	·
CCN(CC(=O)Nc1c(F)cccc1F)C(=O)C1CC(=O)N(c2ccccc2OC)C1 (stereo not drawn)	-4.6	-5.6	18.8%	10.8	8.9%
COc1ccc(/C(N)=N/OC(=O)c2ccc3c(c2)OCO3)cc1OC	11.9	-5.4	?	169.4	?
Cc1ccc(Cn2nc(C)c(NC(=O)CCCn3nc([N+](=O)[O-])c(Cl)c3C)c2C)cc1	-5.4	-14.7	-4.0%	32.2	2.2%
Oc1ccc(Br)cc1CNc1cnc2ccccc2c1	1.7	20.9	?	19.4	11.7µM*
Cn1cccc1/C=C1\SC(=O)N(c2ccc(O)cc2)C1=O	38.7*	32.6*	119.9%	-2.1	148.6%
SMILES	Cycloheximide cs	Shiga toxin inh	Pf growth 48h	HCMV antiviral	Pf growth 96h
Cc1cc2n(n1)C(c1cn(-c3ccccc3)nc1C)Nc1ccccc1-2 (stereo not drawn)	3.6	6.4	23.8%	-25.8	-20.2%
Cc1ccc(NC(=O)c2cc(C)n(-c3cccc(C)c3)c2C)cc1	76.3*	72.5*	14.9%	-5.4	-87.1%
O=C(OC[C@H]1O[C@@H](OC(=O)c2cc(O)c(O)c(OC(=O)c3cc(O)c(O)c(O)c3)c2)[C@H](OC(=O)c2cc(O)c(O)c(OC(=O)c3cc(O)c(O)c(O)c3)c2)[C@@H](OC(=O)c2cc(O)c(O)c(OC(=O)c3cc(O)c(O)c(O)c3)c2)[C@@H]1OC(=O)c1cc(O)c(O)c(OC(=O)c2cc(O)c(O)c(O)c2)c1)c1cc(O)c(O)c(OC(=O)c2cc(O)c(O)c(O)c2)c1	·	·	?	·	9.28µM*
CCn1c(=O)n(-c2ccc3c(c2)OCO3)c2nc(-c3ccc(C(C)C)cc3)nc(C(N)=O)c21	·	·	·	-1.8	·
CCOC(=O)[C@]12Cc3cc(OC)ccc3[C@H]1N(C)C(=O)c1ccccc12	·	·	·	34.0	·
Cc1cccc(NC(=O)c2ccc(F)c(S(=O)(=O)N3CCC4(CC3)OCCO4)c2)c1	33.8*	27.6	?	-6.6	-7.5%
COc1ccc(C2=NN(CN3C(=O)C(=O)c4ccccc43)C(c3ccc(OC)cc3)C2)cc1 (stereo not drawn)	75.8*	131.2*	?	-19.0	?
Cc1ccc(OCc2nnc(SCC(=O)Nc3ccccc3C(C)C)o2)cc1	·	·	·	-6.9	·
O=[N+]([O-])c1cccc(-c2csc(Nc3ccccc3)n2)c1	68.1*	90.6*	18.7%	22.7	?
CCN(c1cccc(C)c1)S(=O)(=O)c1ccc(N2CCCCS2(=O)=O)cc1	·	·	·	-10.9	·
CCOc1ccc(CNc2ccc3c(c2)ncn3C(C)(C)C)cc1	24.0*	40.4*	?	27.2	135.5%
Cc1cc(C)cc(NC(=S)N(Cc2ccc(Cl)cc2)Cc2ccc(C(=O)O)cc2)c1	-1.5	-8.7	-4.1%	-26.8	?
Cc1ccc2nc(-c3cccc(S(=O)(=O)N4CC(C)OC(C)C4)c3)cn2c1 (stereo not drawn)	17.0*	18.2	?	3.3	-12.1%
COc1ccc(OC)c(S(=O)(=O)N2CCC(C(=O)Nc3cc(C)ccc3C)CC2)c1	-2.4	-17.8	·	-93.1*	13.1µM*
Cc1ccc(S(=O)(=O)N2[C@H](CC(=O)OCc3ccccc3)OC[C@@H]2C)cc1	·	·	·	-7.5	·
Cc1noc(C)c1COc1ccc(C(=O)Nc2nnc(CC(C)C)s2)cc1	·	·	?	-62.3*	?
CC1CC(C)CN(C(=O)c2ccc(C(=O)c3ccccc3)cc2)C1 (stereo not drawn)	·	·	26.5%	-5.9	7.4%
Cc1ccc(-n2ncc3c(=O)n(CC(N)=O)cnc32)cc1C	7.2	17.0	27.8%	110.0	?
COC(=O)/C=C/C(=O)Nc1cccc(C(F)(F)F)c1	-1.7	18.5	?	-74.1*	?
O=C(Nc1nccs1)c1cc([N+](=O)[O-])ccc1Cl	3.1	-3.5	?	-102.7*	29.6%
COC(=O)C1=C(C)N=C2SC(C#N)=C(N)N2C1c1cc(OC)c(OC)c(OC)c1 (stereo not drawn)	-3.1	-4.4	?	30.8	?
C=CCn1c(C)cc(C(=O)CSc2n[nH]c(N)n2)c1C	27.5*	98.5	·	105.7	20.5%
Cc1ccc(NC(=S)Nc2cccc3cnccc23)c(C)c1	15.2	24.0	-7.6%	65.5	0.6%
CC(=O)N1CCN(c2ccc(NC(=O)c3cc4ccccc4o3)cc2)CC1	22.1	20.1	?	0.3	?
Nc1nc(SCC(=O)O)[nH]c(=O)c1NC(=O)c1ccco1	-1.3	-4.5	4.1%	-3.0	35.8%
COc1cc(-c2nc3n(n2)C(c2ccc(F)cc2)C(C(N)=O)=C(C)N3)cc(OC)c1OC (stereo not drawn)	·	·	·	3.4	·
CCOC(=O)c1sc2nc3c(cc2c1N)COC(C)(C)C3	38.0*	28.5*	270.2%	118.5	14.8%
COc1ccc(CCNC(=S)Nc2ccc(C)cc2C)cc1	-0.6	15.6	-9.8%	-75.5*	-13.8%
O=S(=O)(c1ccccc1)c1nnn2c1nc(NCc1ccccc1)c1sccc12	·	·	·	6.0	·
COc1ccc(C2C(C(=O)NCc3ccco3)c3ccccc3C(=O)N2C)cc1 (stereo not drawn)	5.5	-10.5	3.8%	-1.4	?
